High-throughput results deposited in PubChem by several laboratories.
Shown are actives, neighbours in structure and some others; about 8.9% of the full set was active somewhere.
M1 antag: antagonists of rat M1 muscarinic receptor. P08482. CHO-M1 cells, Fluo-4 calcium, ACh EC80 antagonist mode; active compounds read low. B-score at 10 µM. hit rate 3.4% among 64,000. AID 628;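 active = calcium fluorescence response, raw or row-and-column corrected B-score, differing from the plate sample mean either way at a set confidence level, mostly lower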
Target sequence (P08482 whole entry, looked up): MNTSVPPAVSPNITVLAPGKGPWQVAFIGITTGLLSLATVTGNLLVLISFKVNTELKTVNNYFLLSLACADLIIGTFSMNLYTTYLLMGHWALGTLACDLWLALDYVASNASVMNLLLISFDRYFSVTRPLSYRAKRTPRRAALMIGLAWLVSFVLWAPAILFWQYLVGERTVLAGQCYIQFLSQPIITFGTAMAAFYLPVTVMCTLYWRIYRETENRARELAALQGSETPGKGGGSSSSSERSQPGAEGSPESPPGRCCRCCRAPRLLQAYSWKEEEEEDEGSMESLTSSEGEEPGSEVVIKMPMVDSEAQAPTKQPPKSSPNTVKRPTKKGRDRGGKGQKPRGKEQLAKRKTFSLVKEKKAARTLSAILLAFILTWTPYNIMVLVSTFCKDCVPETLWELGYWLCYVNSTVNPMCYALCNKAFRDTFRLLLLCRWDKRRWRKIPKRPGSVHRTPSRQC
Htt clearance: compounds clearing mutant huntingtin protein; HeLa Exon1htt(103Q)mCFP, aggregate imaging; zero = plate's median compound well; hit rate 0.42% among 47,000; inhibition, % at 1.5 µM;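 active = inhibition of aggregate fluorescence above about 70%, also judged a hit by eye on the cell image, limit read from the data, passing the limit was not always enough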;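 note: cells exposed to compound for three days before fixation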
WNV protease inh: blocks West Nile virus NS2B-NS3 protease activity; P06935; WNV NS2B-NS3 protease, fluorogenic substrate Ex360/Em465; active compounds read low; z-score (test concentration not listed); hit rate 0.18% among 65,000; AID 577; in the data active = z-score below about -3
D1 mod: allosteric modulators of human D1 dopamine receptor | hit rate 5.9% among 58,000 | B-score at 10 µM | HEK293 D1, CRE-luciferase, dopamine EC30 potentiation; actives deviate in either direction | P21728 | AID 641;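 active = luminescence count or its row- and column-corrected plate score outside the 99.7% band of the plate's sample wells, on either side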
M1 agonist: activates the M1 muscarinic receptor; B-score at 10 µM; AID 626; hit rate 3% among 64,000; CHO-M1 cells, Fluo-4 calcium fluorescence, agonist mode; active compounds read high;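 active = fluorescence rise, raw or as B-score row- and column-corrected plate score, outside the 99.7% band of its plate's samples, either direction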
D1 PAM confirm: confirmation of human D1 dopamine receptor allosteric modulators; shares compounds with D1 mod; HEK293 D1 CRE-luciferase, dopamine EC30 potentiation; active compounds read high; luminescence at 10 µM; hit rate 88% among 2,200; AID 642;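 active = luminescence in either of two replicates above the same-plate mean plus 3 SD of the low-dose dopamine control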
D1 ag no DA: activates D1 CRE-luciferase signal without dopamine present; AID 646; luminescence at 10 µM; HEK293 D1 CRE-luciferase, luminescence, no dopamine; active compounds read high; shares compounds with D1 mod; hit rate 0.8% among 1,900; in the data active = luminescence above about 3900
Isoprot counter: isoproterenol response counter-screen activity for D1 modulators. calls only at 10 µM. HEK293 D1 CRE-luciferase, isoproterenol EC30 counter-screen. shares compounds with D1 mod. hit rate 63% among 2,200;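 active = luminescence in either replicate above plate mean of wells with a partly effective reference agonist dose plus 3 SD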;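 note: isoproterenol raises cAMP through native beta-adrenoceptor Gs so signal bypasses D1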
Of the large screens only hits and unclear results are named; the others gave an inactive call (follow-up assays come after a bar, where shown).

O=C(CSc1nccc(=O)[nH]1)c1ccccc1Br	none (no result: M1 antag, WNV protease inh, D1 mod, M1 agonist)
COc1ccc(CN(C2CCCC2)S(=O)(=O)c2ccc(-n3cnnn3)c(OC)c2)cc1OC	D1 mod 6.15 | D1 PAM confirm 9100 | D1 ag no DA inactive | Isoprot counter active
COC(=O)c1ccc(OCC(O)CN2C(=O)NC(C)(C)C2=O)cc1 (stereo not given)	D1 mod 5.8 | D1 PAM confirm 6500 | Isoprot counter inactive
O=c1cc(-c2ccccc2)c2c([nH]1)CCCC2	D1 mod 5.25 (no result: Htt clearance) | D1 PAM confirm 7876 | D1 ag no DA inactive | Isoprot counter inactive
Cc1cc2n(n1)C(c1ccccc1)Nc1ccccc1-2 (stereo not given)	D1 mod 13.9 (no result: Htt clearance) | D1 PAM confirm 14996 | D1 ag no DA inactive | Isoprot counter active
CCOCCn1c(SCCc2ccccc2)nc2c1c(=O)[nH]c(=O)n2C	none (no result: Htt clearance)
CC(=O)N1CCC2(CC1)C(C#N)=C(N)Oc1c2sc2nc(C)cc(C)c12	D1 mod 4.9 (no result: Htt clearance) | D1 PAM confirm 14572 | D1 ag no DA inactive | Isoprot counter inactive
CCCCNC(=O)c1cc(-c2ccc(OC)c(OC)c2)on1	D1 mod 3.37 | D1 PAM confirm 9084 | D1 ag no DA inactive | Isoprot counter inactive
O=C1N/C(=N/c2ccccn2)SC1Cc1ccccc1 (stereo not given)	D1 mod 4.5 (no result: Htt clearance) | D1 PAM confirm 9704 | D1 ag no DA inactive | Isoprot counter inactive
CCCC(=O)c1ccc(N2CCN(S(=O)(=O)c3ccccc3)CC2)c(F)c1	D1 mod 4.8 (no result: Htt clearance) | D1 PAM confirm inactive | D1 ag no DA inactive | Isoprot counter inactive
O=C(Nc1ccc2c(c1)OCO2)c1cccc2c1C(=O)N(C1CCCCC1)C2	none (no result: M1 antag, Htt clearance, M1 agonist)
C=CCc1cccc2cc(C(=O)O)c(=O)oc12	none (no result: M1 antag, WNV protease inh, D1 mod, M1 agonist)
CCCCc1cc2c(c(NC(=O)CC)n1)c(=O)oc1ccccc12	D1 mod 6.6 | D1 PAM confirm 23508 | D1 ag no DA inactive | Isoprot counter active
COc1ccc(CCNC(=O)c2ccc(NS(=O)(=O)c3c(C)noc3C)cc2)cc1OC	none (no result: Htt clearance)
CCCC(=O)c1cc(F)c(N2CCN(S(=O)(=O)c3ccccc3)CC2)cc1C	none (no result: Htt clearance)
CSc1nc(-c2ccco2)nn1S(=O)(=O)c1ccc(C)cc1	D1 mod 6.54 (no result: Htt clearance) | D1 PAM confirm 11872 | Isoprot counter active
CCOc1ccc(C2=Nn3c(nnc3-c3ccccc3OC)SC2)cc1	D1 mod 28.2 | D1 PAM confirm 21740 | Isoprot counter active
COc1ccc(OC)c(/C=N/c2oc(-c3ccco3)c(-c3ccco3)c2C#N)c1	D1 mod 9.5 | D1 PAM confirm 16404 | D1 ag no DA inactive | Isoprot counter inactive
CCCn1c(=N)c(C(=O)NC2CCCC2)cc2c(=O)n3cccc(C)c3nc21	none (no result: M1 antag, WNV protease inh, D1 mod, M1 agonist)
CCOC(=O)C(NCCCO)c1ccccc1 (stereo not given)	D1 mod 2.81 | D1 PAM confirm inactive | D1 ag no DA inactive | Isoprot counter inactive
CC1CCc2c(sc3ncnc(N4CCOCC4)c23)C1 (stereo not given)	D1 mod 17.4 (no result: Htt clearance) | D1 PAM confirm 13928 | D1 ag no DA inactive | Isoprot counter active
O=C1CC(c2cccs2)c2cc3c(cc2N1)OCCO3 (stereo not given)	D1 mod 7 | D1 PAM confirm 10536 | D1 ag no DA inactive | Isoprot counter inactive
CSc1cc(/C=N/O)c(SC)s1	D1 mod 6.9 | D1 PAM confirm 12744 | D1 ag no DA inactive | Isoprot counter inactive
O=C(NCC1CCCO1)c1ccc(S(=O)(=O)N2CCC(c3nc4ccc(Cl)cc4[nH]3)CC2)cc1 (stereo not given)	none (no result: M1 antag, WNV protease inh, D1 mod, M1 agonist)
CN1CCc2c(sc3c2C(=O)NC(c2cccs2)N3)C1 (stereo not given)	none (no result: Htt clearance)
Cn1c(/C(C#N)=C/C2CC=CCC2)nc2ccccc21 (stereo not given)	D1 mod 3.8 | D1 PAM confirm 9264 | D1 ag no DA inactive | Isoprot counter inactive
Cc1ccc(C(=O)N2CCN(c3ccccc3)CC2)cc1C	none (no result: Htt clearance, D1 mod)
Cc1ccc(-n2nc3c(c2NC(=O)c2ccc(Br)o2)CSC3)c(C)c1	D1 mod 4.8 (no result: Htt clearance) | D1 PAM confirm inactive | D1 ag no DA inactive | Isoprot counter inactive
C=COCCNC(=O)Nc1ccc(Cl)c(Cl)c1	none
CC(NC(=O)c1ccco1)C(=O)OCc1cccc(Cl)c1 (stereo not given)	none (no result: Htt clearance)
Cc1cc(NCCCN2CCOCC2)n2nc(C)c(-c3ccccc3)c2n1	none
CC(=NCc1cccnc1)C1=C(O)c2ccccc2C1=O	D1 mod 3.04 (no result: Htt clearance) | D1 PAM confirm 5700 | D1 ag no DA inactive | Isoprot counter inactive
CC(=O)Nc1nc(=O)c2ccccc2s1	none (no result: Htt clearance)
COc1ccccc1N1CCN(C(=O)c2ccc(NC(C)=O)cc2)CC1	none
Oc1ccc(C=Nc2ccc3ncccc3c2)c(O)c1	none (no result: D1 mod)
COc1ccc(-c2csc(Cc3nnc(N4CCOCC4)n3-c3ccccc3)n2)cc1	none (no result: Htt clearance)
CCCCN(c1ccccc1)c1ncnc2nc[nH]c12	D1 mod 11.6 (no result: Htt clearance) | D1 PAM confirm 11140 | D1 ag no DA inactive | Isoprot counter active
N#Cc1c(Cl)nc(SCc2ccccc2)nc1-c1ccccc1	none (no result: M1 antag, WNV protease inh, D1 mod, M1 agonist)
Cn1c2ccccc2c(=O)n2c(=O)c3ccccc3cc12	none (no result: Htt clearance)
CCOC(=O)Nc1sc(C)nc1-c1ccccc1	D1 mod 3.7 | D1 PAM confirm inactive | D1 ag no DA inactive | Isoprot counter inactive
O=C(c1cc(-c2ccco2)on1)N1CCN(c2ccccc2)CC1	none (no result: Htt clearance)
CCCS(=O)(=O)c1nnnn1-c1cccc(OC)c1	none (no result: Htt clearance)
CCOc1ccc(-c2[nH]ncc2-c2ccc(OC)c(OC)c2)c(O)c1	D1 mod 5.23 (no result: Htt clearance) | D1 PAM confirm 13188 | D1 ag no DA inactive | Isoprot counter active
CC(=O)n1c2ccccc2c2nc(NC(C)C)sc21	D1 mod 6.4 | D1 PAM confirm 8636 | D1 ag no DA inactive | Isoprot counter active
CCOC(=O)N1CCC(NC(=O)CCc2nc(-c3ccc(C)cc3)no2)CC1	none
Cc1ccnn2c(-c3ccccc3)c3c(=O)n(C)c(=O)n(C)c3c12	D1 mod 9.07 | D1 PAM confirm 12160 | D1 ag no DA inactive | Isoprot counter active
COC(=O)C(C)Sc1nc2c(c(=O)[nH]c(=O)n2C)n1CCCc1ccccc1 (stereo not given)	D1 mod 4.71 | D1 PAM confirm 8864 | D1 ag no DA inactive | Isoprot counter active
Nc1nc(Cl)nc2c1ncn2[C@@H]1O[C@H](CO)[C@@H](O)[C@H]1O	D1 mod 24 (no result: Htt clearance) | D1 PAM confirm 16252 | D1 ag no DA 5660 | Isoprot counter active
COc1ccc(S(=O)(=O)Nc2cccc(SC)c2)cc1OC	none (no result: Htt clearance)
